According to PubChem BioAssay (NCATS):
Records with an inconclusive call do not appear. Values without a mark were called inactive. Calls follow the shape of the dose curve; as a rule, active = well fitted activation curve with a large enough effect; inconclusive = small, poorly fitted or top-dose-only effect; inactive = flat fitted curve, though single readings scatter.

assay: Primary redox qHTS assay for identification of artifact compounds. (AID 1845223); conditions: Amplex Red/HRP redox cycling with DTT, fluorescence; series mostly up to 53.8 µM; redox activity (% of DA3003): at the top concentration;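 also: 0% = DMSO and 100% = reference compound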
In short: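 Amplex Red (25 uM) and HRP (250 mU/mL) in HBSS, with compounds for 15 min, then 250 uM DTT for 30 min, room temperature, dark. Fluorescence 525/598 nm read; normalized to DMSO and 10 uM DA3003; Hill fit.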

| Structure (SMILES) | redox activity (% of DA3003) |
| --- | --- |
| COc1cc2c(cc1OC)[C@@]13CCN4CC5=CCO[C@H]6CC(=O)N2[C@H]1[C@H]6[C@H]5C[C@H]43 | -0.143% [at 25.6 µM] |
| C[C@H]1O[C@@H](O[C@H]2C[C@@H](O)[C@]3(CO)C4C(CC[C@]3(O)C2)[C@@]2(O)CC[C@H](C3=CC(=O)OC3)[C@@]2(C)C[C@H]4O)[C@@H](O)[C@@H](O)[C@H]1O (stereo partly specified) | -9.67% [at 25.6 µM] |
| COc1c(C(C)C)cc2c(c1O)[C@@]1(C(=O)O)CCCC(C)(C)C1CC2 (stereo partly specified) | 8.33% |
| CC(CCc1ccc(O)cc1)O[C@@H]1O[C@H](CO[C@H]2OC[C@](O)(CO)[C@H]2O)[C@@H](O)[C@H](O)[C@H]1O (stereo partly specified) | -18.5% [at 25.6 µM] |
| CC(=O)OC1CC(O)C(C)(C)C2CC(OC(C)=O)C3(C)C(CCC4(C)C(c5ccoc5)C(=O)C5OC543)C12C (stereo unspecified) | 0.232% [at 25.6 µM] |
| N#CC(OC1OC(COC2OC(CO)C(O)C(O)C2O)C(O)C(O)C1O)c1ccccc1 (stereo unspecified) | -15.9% [at 25.6 µM] |
| COC(=O)[C@@]12C(=O)C(C)C(=O)[C@]1(C)C(C)=C[C@H]1[C@]3(C=O)CC[C@H](OC(C)=O)C(C)(C)[C@H]3CC[C@@]12C (stereo partly specified) | 15.1% [at 25.6 µM] |
| CN(C(=O)Cc1ccccc1)C(CN1CCCC1)c1ccccc1 (stereo unspecified) | -2.99% |
| CCN1CC2(COC)C3[C@@H](OC)C4C1C3(C1C[C@]3(O)[C@H](OC(=O)c5ccccc5)C1[C@]4(OC(C)=O)[C@@H](O)[C@@H]3OC)[C@H](OC)C[C@H]2O (stereo partly specified) | -2.37% |
| CC1C/C=C/C(O)C(O)CC/C=C/c2cc(O)cc(O)c2C(=O)O1 (stereo unspecified) | -1.75% |
| CCC1NC(=O)C2C(Cl)C(Cl)CN2C(=O)C(C(C)O)NC(=O)CC(c2ccccc2)NC(=O)C(CO)NC1=O (stereo unspecified) | -8.68% [at 25.6 µM] |
| CCN1C[C@]2(COC)[C@H](O)C[C@H](OC)[C@]34[C@@H]5C[C@]6(O)[C@H](OC(=O)c7ccccc7)[C@@H]5[C@@](O)([C@H]([C@H](OC)[C@H]23)[C@@H]14)[C@@H](O)[C@@H]6OC | -0.23% |
| COc1cc(C(=O)O[C@H]2[C@@H]3C=CO[C@@H](O[C@@H]4O[C@H](CO)[C@@H](O)[C@H](O)[C@H]4O)[C@@H]3[C@@]3(CO)O[C@@H]23)ccc1O | -3.28% [at 25.6 µM] |
| C=CC(C)(O)CC/C=C(\C)C(=O)O[C@H]1[C@H](O)[C@@H](CO)O[C@@H](OC(=O)[C@]23CCC(C)(C)CC2C2=CCC4[C@@]5(C)CC[C@H](O[C@@H]6O[C@H](CO[C@@H]7OC[C@H](O)[C@H](O)[C@H]7O[C@@H]7OC[C@@H](O)[C@H](O)[C@H]7O)[C@@H](O)[C@H](O)[C@H]6O)C(C)(C)C5CC[C@@]4(C)[C@]2(C)CC3)[C@@H]1OC1OC(C)C(O[C@@H]2OC[C@@H](O)[C@H](O[C@@H]3OC[C@@H](O)[C@H](O)[C@H]3O)[C@H]2O)C(O)C1O (stereo partly specified) | -6.27% [at 11.5 µM] |
| CN(C)CCc1c[nH]c2ccc(CN3CCN(C)S3(=O)=O)cc12 | -4.71% |
| CC1=CC2/C=C(\C)CCC(O)C3OC(C)(C)OC3CC(=O)OC23C(=O)NC(CC(C)C)C3C1C (stereo unspecified) | 15% [at 25.6 µM] |

| Structure (SMILES) | redox activity (% of DA3003) |
| --- | --- |
| CCCN1CCO[C@H]2c3cc(O)ccc3OC[C@@H]21 | -0.966% |
| CN1C(=O)c2ccccc2NC(=O)[C@]12O[C@@H]2c1ccccc1 | -13.6% |
| Cc1cccc(NC(=O)N[C@@H]2N=C(c3ccccc3)c3ccccc3N(C)C2=O)c1 | -4.89% |
| CN1C(=O)c2ccccc2NC(=O)C1Cc1ccccc1 (stereo unspecified) | -0.905% |
| Cc1c(Cl)cccc1S(=O)(=O)Nc1nc(CC(=O)N2CCN(C)CC2)cs1 | 7.05% |
| COC1CC(O[C@H]2CC[C@]3(C=O)C4CC[C@]5(C)[C@@H](C6=CC(=O)OC6)CC[C@]5(O)[C@@H]4CC[C@]3(O)C2)OC(C)C1O[C@@H]1O[C@H](CO)[C@@H](O)[C@H](O)[C@H]1O (stereo partly specified) | -9.85% [at 25.6 µM] |
| CCc1[nH]c2ccc(OC)cc2c1CCN(C)C | -4.68% |
| COCC1OC(=O)c2coc3c2C1(C)C1=C(C3=O)C2CCC(=O)C2(C)CC1O (stereo unspecified) | -7.15% |
| CN[C@H]1[C@H](O)[C@H](O[C@@H]2[C@@H](O)[C@H](O[C@H]3O[C@H]([C@H](C)O)[C@@H](O)[C@H](O)[C@H]3N)[C@@H](N)C[C@H]2N)OC[C@@]1(C)O | -6.25% |
| CC(C)(O)[C@H]1O[C@H]2CC[C@@]3(C)[C@@](O)(CC[C@H]4Cc5c([nH]c6ccccc56)[C@@]43C)C2=CC1=O | 6.26% [at 25.6 µM] |
| C=C[C@H]1CN2CC[C@H]1C[C@@H]2[C@@H](O)c1ccnc2ccccc12 | -1.56% |
| Cc1cn(C[C@H](N)C(=O)O)c(=O)n(Cc2cc(-c3ccccc3)sc2C(=O)O)c1=O | -3.21% |
| C[C@@](O)(COc1ccc(C#N)cc1)C(=O)Nc1ccc(C#N)c(C(F)(F)F)c1 | -2.9% |
| C[C@@H]1C(=O)O[C@H]2[C@H](O)[C@@]34[C@@H]5OC(=O)[C@@]3(O[C@@H]3OC(=O)[C@@H](O)[C@@]34[C@H](C(C)(C)C)[C@H]5O)[C@@]12O | -11.5% [at 25.6 µM] |
| COC1CC(=O)C23C(=O)NC(CC(C)C)C2C(C)=C(C)C(OO)C3/C=C(\C)CCC(O)C1O (stereo unspecified) | 18.6% [at 25.6 µM] |
